PubChem BioAssay AID1159580 (chemical genetic matrix, 2015)
“And” between values parts separate entries of the source, which are not always exact repeats. Identical values can stand only once. In all, about 5,500 compounds went through this assay and about 2,000 (36%) were called active. About 18% were inconclusive and are not listed. Rule as the data show it: active = normalized growth mostly below about 0.91 (no sharp cut-off); inconclusive = no clear call, values can overlap the other calls; inactive = mostly above about 0.92. The list shows a part of the results.

Assay: chemical genetic growth profiling, strain panel (AID 1159580);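 also: tested at 20 µM; growth read once vehicle control cultures reached saturation at 30 °C; 1 = growth at the plate median or of vehicle wells; lower values mean less growth of the strain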
Conditions: S. cerevisiae deletion strains, growth OD

Measured: normalized growth

CCCCOc1ccc(C(=O)CCN2CCCCC2)cc1
active: locus YAL013W, strain DEP1, stronger effect = lower value 0.807 | locus YAL021C, strain ccr4, stronger effect = lower value 0.871 | locus YAL026C, strain drs2, stronger effect = lower value 0.107 | locus YBR009C, strain hhf1, stronger effect = lower value 0.879 | locus YBR231C, strain swc5, stronger effect = lower value 0.866 | locus YBR279W, strain paf1, stronger effect = lower value 0.931 | locus YCL029C, strain bik1, stronger effect = lower value 0.857 | locus YCL061C, strain MRC1, stronger effect = lower value 0.875 | locus YCL069W, strain vba3, stronger effect = lower value 0.139 | locus YDL035C, strain GPR1, stronger effect = lower value 0.772 | locus YDL074C, strain BRE1, stronger effect = lower value 0.5 | locus YDL134C, strain PPH21, stronger effect = lower value 0.137 | locus YDL192W, strain arf1, stronger effect = lower value 0.54 | locus YDR069C, strain doa4, stronger effect = lower value 0.898 | locus YDR137W, strain rgp1, stronger effect = lower value 0.769 | locus YDR162C, strain NBP2, stronger effect = lower value 0.44 | locus YDR195W, strain ref2 1.29 [resistant] | locus YDR318W, strain mcm21, stronger effect = lower value 0.0958 | locus YDR334W, strain swr1, stronger effect = lower value 0.851 | locus YDR335W, strain msn5, stronger effect = lower value 0.277 | locus YDR388W, stronger effect = lower value 0.53 | locus YDR392W, strain spt3, stronger effect = lower value 0.108 | locus YDR502C, strain sam2, stronger effect = lower value 0.657 | locus YEL003W, strain gim4, stronger effect = lower value 0.888 | locus YEL037C, strain rad23, stronger effect = lower value 0.853 | locus YEL061C, strain CIN8 (second series), stronger effect = lower value 0.446 | locus YEL061C, strain CIN8, stronger effect = lower value 0.675 | locus YER016W, strain bim1, stronger effect = lower value 0.9 | locus YER110C, stronger effect = lower value 0.275 | locus YER155C, strain BEM2 (second series), stronger effect = lower value 0.146 | locus YER155C, strain BEM2, stronger effect = lower value 0.258 | locus YER167W, strain BCK2, stronger effect = lower value 0.277 | locus YFR010W, strain ubp6, stronger effect = lower value 0.815 | locus YGL086W, strain mad1, stronger effect = lower value 0.157 | locus YGL173C, strain kem1, stronger effect = lower value 0.845 | locus YGL240W, strain doc1, stronger effect = lower value 0.85 | locus YGL248W, strain PDE1, stronger effect = lower value 0.0961 | locus YGL253W, strain hxk2, stronger effect = lower value 0.252 | locus YGR078C, strain PAC10, stronger effect = lower value 0.187 | locus YGR135W, strain pre9, stronger effect = lower value 0.42 | locus YGR229C, strain SMI1, stronger effect = lower value 0.428 | locus YGR252W, strain gcn5, stronger effect = lower value 0.402 | locus YHR013C, strain ard1, stronger effect = lower value 0.707 | locus YHR027C, strain rpn1, stronger effect = lower value 0.901 | locus YHR079C, strain IRE1 (second series), stronger effect = lower value 0.854 | locus YHR094C, strain hxt1, stronger effect = lower value 0.0833 | locus YHR129C, strain ARP1, stronger effect = lower value 0.413 | locus YHR142W, strain chs7, stronger effect = lower value 0.155 | locus YHR200W, strain rpn10, stronger effect = lower value 0.838 | locus YIL066C, strain RNR3, stronger effect = lower value 0.134 | locus YIL073C, strain SPO22, stronger effect = lower value 0.281 | locus YIR030C, strain dcg1, stronger effect = lower value 0.486 | locus YJL095W, strain BCK1 (second series), stronger effect = lower value 0.734 | locus YJL134W, strain LCB3, stronger effect = lower value 0.533 | locus YJL164C, strain tpk1, stronger effect = lower value 0.883 | locus YJL168C, strain set2, stronger effect = lower value 0.468 | locus YJL187C, strain SWE1 (second series), stronger effect = lower value 0.84 | locus YJR043C, strain POL32, stronger effect = lower value 0.636
0.415 (active) and 0.996 (inactive): locus YJL095W, strain BCK1, stronger effect = lower value
inactive: locus YAL030W, strain snc1, stronger effect = lower value 0.977 | locus YBL061C, strain skt5, stronger effect = lower value 0.968 | locus YBR021W, strain FUR4, stronger effect = lower value 0.918 | locus YBR023C, strain chs3, stronger effect = lower value 0.95 | locus YBR171W, strain sec66, stronger effect = lower value 0.981 | locus YBR229C, strain ROT2, stronger effect = lower value 1 | locus YCL011C, strain gbp2, stronger effect = lower value 0.966 | locus YCL016C, strain dcc1, stronger effect = lower value 0.927 | locus YCR088W, strain abp1, stronger effect = lower value 0.94 | locus YDL005C, strain med2, stronger effect = lower value 0.994 | locus YDL040C, strain nat1, stronger effect = lower value 0.989 | locus YDL101C, strain DUN1, stronger effect = lower value 0.907 | locus YDL185W, strain tfp1, stronger effect = lower value 0.961 | locus YDR001C, strain nth1, stronger effect = lower value 0.992 | locus YDR101C, strain arx1, stronger effect = lower value 0.951 | locus YDR159W, strain sac3, stronger effect = lower value 0.913 | locus YDR297W, strain sur2, stronger effect = lower value 0.952 | locus YER015W, strain faa2, stronger effect = lower value 0.967 | locus YER111C, strain swi4, stronger effect = lower value 0.979 | locus YGL078C, strain dbp3, stronger effect = lower value 0.928 | locus YGL167C, strain pmr1, stronger effect = lower value 0.986 | locus YGL227W, strain vid30, stronger effect = lower value 0.997 | locus YHR079C, strain IRE1, stronger effect = lower value 1.04 | locus YIL125W, strain kgd1, stronger effect = lower value 0.957 | locus YJL092W, strain hpr5, stronger effect = lower value 0.918 | locus YJL115W, strain asf1, stronger effect = lower value 0.926 | locus YJL129C, strain trk1, stronger effect = lower value 0.899 | locus YJL154C, strain vps35, stronger effect = lower value 0.968 | locus YJL166W, strain qcr8, stronger effect = lower value 0.925 | locus YJL187C, strain SWE1, stronger effect = lower value 0.962
0.135 (active) and 0.992 (inactive): locus YHR030C, strain SLT2, stronger effect = lower value
